Compounds without any hit were thinned out: in the full panel of roughly 83,000, 20% have a hit.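 Plates (96-well) were seeded with cells, treated with compound at one concentration, and incubated for 48 hours before percent growth was determined.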 Unmarked numbers belong to inactive results. Active and inactive are the calls of the source. The calls were made as follows: active = growth percent below 10; inactive = the rest.
Tested on: A549/ATCC NSCLC
Experiment: NCI-60 one-dose screen, 48 h (100 = growth as untreated, 0 = no growth, -100 = all killed)
Details: 10 µM unless noted

| Compound | growth |
| --- | --- |
| O=[N+]([O-])c1cc(/C=N/Nc2nc(N/N=C/c3ccc(Cl)c([N+](=O)[O-])c3)nc(N3CCCCC3)n2)ccc1Cl | 111% |
| C#Cc1nc(C(C)=O)cs1 | 108% |
| O=C1[C@H]2Cc3c([nH]c4ccccc34)[C@@H](c3c(Cl)cccc3Cl)N2C(=O)CN1C1CCN(CC2CCCCC2)CC1 | 94.3% |
| O=C1Nc2ccccc2/C1=C/c1ccc(COCC2CO2)n1-c1ccc(O)cc1 (stereo not drawn) | 104% |
| CCOc1ccc(NC2=C(Cl)C(=O)c3nc(C)ccc3C2=O)cc1 | 46.2% |
| O=S(=O)(NCCCNc1nccc(-c2[nH]c(-c3ccccc3)nc2-c2ccc(Cl)c(O)c2)n1)c1cccc(F)c1 | 65.2% |
| CN1CCN(Cc2ccc(NC(=O)c3cncc(C#Cc4cnc5ccc(OCC6(C)COC6)nn45)c3)cc2C(F)(F)F)CC1 | -43.8% (active) |
| COc1cc2c(cc1OC)C(Sc1ccc(F)cc1)c1c(nc(N)c(C#N)c1N)O2 (stereo not drawn) | -30% (active) |
| Cc1nc(-c2ccccc2O)ccc1C(=O)N=Nc1c(O)[nH]c2ccc(Br)cc12 | 103% |
| COc1cc(-c2nnc(SCc3ccc(O)c4ncccc34)n2-c2ccccc2)cc(OC)c1OC | 0.31% (active) |
| NS(=O)(=O)c1ccc(-n2cc(CN3CCCCC3)nn2)cc1 | 105% |
| COc1cc(/C=C2\C(=O)Nc3ccccc32)ccc1OCc1ccc(Cl)cc1 | 107% |
| Cc1ccc(-c2nnc(SCc3ccc(O)c4ncccc34)o2)cc1 | 24.7% |
| COc1ccccc1NCc1cccn1Cc1ccc(F)cc1 | 101% |
| CCN1CCN(Cc2ccc(C(=O)Nc3ccc(C)c(Oc4ccc(-c5[nH]nc6ncnc(N)c56)cc4)c3)cc2C(F)(F)F)CC1 | 96.6% |
| CCOC(=O)c1c(NC(=O)c2ccccc2C(F)(F)F)sc2c1CCC(=O)C2 | 97.5% |
| CN1CCN(c2ccc(/C=N/n3cnc4oc(-c5ccccc5)cc4c3=N)cc2)CC1 | 75.1% |
| Cn1ccnc1C(=O)/C=C/c1ccc(CNC(=O)c2ccc(S(F)(F)(F)(F)F)cc2)cc1 | 16% |
| COc1ccc(NC2=C(Cl)C(=O)c3nc(C)ccc3C2=O)cc1OC | 107% |

| Compound | growth |
| --- | --- |
| CCc1nn2c(C)cc(C)nc2c1Cc1ccc(/C=C/CN2CCN(CCOCCOCCN3CCN(C/C=C/c4ccc(Cc5c(CC)nn6c(C)cc(C)nc56)cc4)CC3)CC2)cc1 | 11.7% |
| COc1c(N2CC3CCCNC3C2)c(F)cc2c(=O)c(C(=O)N/N=C/c3c[nH]c4ccccc34)cn(C3CC3)c12 (stereo not drawn) | 102% |
| CC(=O)c1nnn(-c2c(C(=O)n3nc(C)cc3C)sc(=S)n2-c2ccccc2)c1C | 103% |
| CCCCc1nc(/C=N/Nc2nc(Nc3ccccc3)nc(Nc3ccc(S(N)(=O)=O)cc3)n2)c(Cl)[nH]1 | 108% |
| O=C(CNc1nc(-c2cccc([N+](=O)[O-])c2)cs1)Nc1cccc(Cl)c1 | 108% |
| O=C(CSc1nnc(-c2ccc(Cl)cc2)n1-c1ccccc1)Nc1ccc(Br)cc1 | 4.69% (active) |
| Cn1ccnc1C(=O)/C=C/c1ccc(NC(=O)c2c(F)c(F)c(F)c(F)c2F)cc1 | 101% |
| CNC(=O)c1cc(N2CCc3cc(NC(=O)Nc4ccc(Cl)c(C(F)(F)F)c4)ccc32)ccn1 | 49.2% |
| COc1c(N2CC3CCCNC3C2)c(F)cc2c(=O)c(C(=O)N/N=C/c3ccccc3)cn(C3CC3)c12 (stereo not drawn) | 101% |
| C[C@H](CCC(=O)NCc1ccc(C(=O)Nc2ccccc2N)cc1)[C@H]1CC[C@H]2[C@@H]3[C@@H](O)C[C@@H]4C[C@H](O)CC[C@]4(C)[C@H]3CC[C@]12C | 90.3% |
| COc1c(N2CC3CCCNC3C2)c(F)cc2c(=O)c(C(=O)N/N=C/c3ccc4c(c3)OCO4)cn(C3CC3)c12 (stereo not drawn) | 70.2% |
| O=S(=O)(NCCCNc1nccc(-n2cnc3ccccc32)n1)c1ccc(C(F)(F)F)cc1 | 86.3% |
| C=CCn1c(SCC(=O)Nc2ccc(C(=O)/C=C/c3cc(OC)c(OC)c(OC)c3)cc2)nnc1-c1c[nH]c2ccccc12 | 34.7% |
| Brc1ccccc1/C=N/Nc1nc(N/N=C/c2ccccc2Br)nc(N2CCOCC2)n1 | 97.1% |
| COc1ccc(-c2cc(-c3ccc(Cl)cc3)c(C#N)c(=O)n2Cc2ccc(C(=O)O)cc2)cc1 | 108% |
| CS(=O)(=O)Nc1cc(-c2ccc3ncc(C#N)c(NCc4cccc(F)c4)c3c2)cnc1Cl | 7.5% (active) |
| COc1ccc(NC(=O)Nc2ccc3c(ccn3C(=O)c3cccc(F)c3)c2)cc1 | 53.9% |
| O=C(CNc1nc(-c2cccc([N+](=O)[O-])c2)cs1)Nc1cccc([N+](=O)[O-])c1 | -19% (active) |
| O=C(/C=C/c1ccc(F)cc1)c1ccc(O)cc1 | 92.2% |

— PubChem BioAssay (NCI)
